Here are results for ten sequences from PMC11006913.

What all share (test): PBM; 200 nM protein, PBS
What all share (conditions): dsDNA, one strand shown

Experiment [1] deals with T1, NKX2-4 (Homo sapiens, UniProt Q9H2Z4 175-261, P217L).
T1 sequence: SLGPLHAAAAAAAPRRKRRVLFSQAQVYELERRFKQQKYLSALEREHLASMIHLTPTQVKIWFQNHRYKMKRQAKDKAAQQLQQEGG

The target in experiment [2] is T2, NKX2-4 (Homo sapiens, UniProt Q9H2Z4 175-261, T231S).
T2 sequence: T1 sequence with L43P, T57S

For experiment [3], the target named is T3, NKX2-4 (Homo sapiens, UniProt Q9H2Z4 175-261).
T3 sequence: T1 sequence with L43P

Experiment [4] addresses HOXA2 (Homo sapiens, UniProt O43364 129-215, R185T).
Experiment [5] addresses HOXA2 (Homo sapiens, UniProt O43364 129-215, R185K).
Experiment [6] addresses T4, NKX2-4 (Homo sapiens, UniProt Q9H2Z4 175-261, R246Q).
T4 sequence: T1 sequence with L43P, R72Q

The target of experiment [7] is VAX1 (Homo sapiens, UniProt Q5SQQ9 86-172).
VAX1 (Homo sapiens, UniProt Q5SQQ9 86-172), sequence (Q5SQQ9 86-172): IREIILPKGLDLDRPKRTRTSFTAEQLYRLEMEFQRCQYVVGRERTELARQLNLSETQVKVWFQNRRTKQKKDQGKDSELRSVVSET
Experiment [8] deals with VAX1 (Homo sapiens, UniProt Q5SQQ9 86-172, T142I).
VAX1 (Homo sapiens, UniProt Q5SQQ9 86-172, T142I), sequence (Q5SQQ9 86-172 T142I): as the sequence (Q5SQQ9 86-172) above, with T57I counted along it
Experiment [9] has as its target HOXA2 (Homo sapiens, UniProt O43364 129-215, Y150S).
For experiment [10], the target named is HOXA2 (Homo sapiens, UniProt O43364 129-215).
HOXA2 (Homo sapiens, UniProt O43364 129-215), sequence (O43364 129-215): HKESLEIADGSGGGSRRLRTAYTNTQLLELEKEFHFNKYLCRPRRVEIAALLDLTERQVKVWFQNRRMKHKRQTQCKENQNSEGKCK
In experiment [11] the target is VAX1 (Homo sapiens, UniProt Q5SQQ9 86-172, K157R).
VAX1 (Homo sapiens, UniProt Q5SQQ9 86-172, K157R), sequence (Q5SQQ9 86-172 K157R): as the sequence (Q5SQQ9 86-172) above, with K72R counted along it
The target in experiment [12] is ALX4 (Homo sapiens, UniProt Q9H161 200-286).
ALX4 (Homo sapiens, UniProt Q9H161 200-286), sequence (Q9H161 200-286): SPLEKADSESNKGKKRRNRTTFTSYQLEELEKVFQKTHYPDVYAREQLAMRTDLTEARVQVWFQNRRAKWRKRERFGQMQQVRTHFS
Experiment [13] has as its target ALX4 (Homo sapiens, UniProt Q9H161 200-286, Q225E).
For experiment [14], the target named is HOXB6 (Homo sapiens, UniProt P17509 132-218, K202E).
HOXB6 (Homo sapiens, UniProt P17509 132-218, K202E), sequence (P17509 132-218 K202E): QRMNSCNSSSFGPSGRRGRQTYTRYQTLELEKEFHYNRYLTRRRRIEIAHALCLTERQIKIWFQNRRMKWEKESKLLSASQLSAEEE
Experiment [15] concerns the target HOXB6 (Homo sapiens, UniProt P17509 132-218).
The target of experiment [16] is HOXC9 (Homo sapiens, UniProt P31274 178-260, K195R).
HOXC9 (Homo sapiens, UniProt P31274 178-260, K195R), sequence (P31274 178-260 K195R): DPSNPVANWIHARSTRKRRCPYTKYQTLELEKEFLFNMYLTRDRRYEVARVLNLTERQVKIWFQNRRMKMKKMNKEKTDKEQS
Experiment [17] has as its target HOXC9 (Homo sapiens, UniProt P31274 178-260).
Another experiment concerns the target PITX2 (Homo sapiens, UniProt Q99697 72-157).
Experiment [18] has as its target HOXC9 (Homo sapiens, UniProt P31274 178-260, R193K).
Experiment [19] has as its target HOXC9 (Homo sapiens, UniProt P31274 178-260, R222W).
The target in experiment [20] is T5, PAX4 (Homo sapiens, UniProt O43316 9-242, R200K).
T5 sequence: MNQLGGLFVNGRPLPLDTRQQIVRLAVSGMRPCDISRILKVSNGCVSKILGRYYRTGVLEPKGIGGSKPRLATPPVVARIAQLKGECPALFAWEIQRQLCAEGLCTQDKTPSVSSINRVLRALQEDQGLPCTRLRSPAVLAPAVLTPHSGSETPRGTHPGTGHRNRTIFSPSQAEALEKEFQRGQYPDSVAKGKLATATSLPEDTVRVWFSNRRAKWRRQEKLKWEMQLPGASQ

Experiment [21] deals with T6, PAX4 (Homo sapiens, UniProt O43316 9-242).
T6 sequence: T5 sequence with K192R

For experiment [22], the target named is ALX3 (Homo sapiens, UniProt O95076 139-225, N203Q).
ALX3 (Homo sapiens, UniProt O95076 139-225, N203Q), sequence (O95076 139-225 N203Q): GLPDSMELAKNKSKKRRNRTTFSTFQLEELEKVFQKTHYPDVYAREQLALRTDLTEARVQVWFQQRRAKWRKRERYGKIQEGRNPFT
For experiment [23], the target named is T7, PAX4 (Homo sapiens, UniProt O43316 9-242, R200Q).
T7 sequence: T5 sequence with K192Q

For experiment [24], the target named is T8, PAX4 (Homo sapiens, UniProt O43316 9-242, F177V).
T8 sequence: T5 sequence with F169V, K192R

Experiment [25] deals with ALX3 (Homo sapiens, UniProt O95076 139-225).
ALX3 (Homo sapiens, UniProt O95076 139-225), sequence (O95076 139-225): as the sequence (O95076 139-225 N203Q) above, with Q65N counted along it
In experiment [26] the target is T9, PAX4 (Homo sapiens, UniProt O43316 9-242, F177Y).
T9 sequence: T5 sequence with F169Y, K192R

The target in experiment [27] is ALX3 (Homo sapiens, UniProt O95076 139-225, L168Q).
ALX3 (Homo sapiens, UniProt O95076 139-225, L168Q), sequence (O95076 139-225 L168Q): as the sequence (O95076 139-225 N203Q) above, with L30Q, Q65N counted along it
The target in experiment [28] is ALX3 (Homo sapiens, UniProt O95076 139-225, L168V).
ALX3 (Homo sapiens, UniProt O95076 139-225, L168V), sequence (O95076 139-225 L168V): as the sequence (O95076 139-225 N203Q) above, with L30V, Q65N counted along it
In experiment [29] the target is T10, PAX4 (Homo sapiens, UniProt O43316 9-242, R227W).
T10 sequence: T5 sequence with K192R, R219W

Experiment [30] deals with ALX3 (Homo sapiens, UniProt O95076 139-225, N203S).
ALX3 (Homo sapiens, UniProt O95076 139-225, N203S), sequence (O95076 139-225 N203S): as the sequence (O95076 139-225 N203Q) above, with Q65S counted along it

Where a chain is given by its changes, count along the chain named.

HOXC9 (Homo sapiens, UniProt P31274 178-260, R193K), sequence (P31274 178-260 R193K): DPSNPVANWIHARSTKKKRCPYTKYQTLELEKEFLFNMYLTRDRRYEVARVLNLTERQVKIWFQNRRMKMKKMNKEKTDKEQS
ALX4 (Homo sapiens, UniProt Q9H161 200-286, Q225E), sequence (Q9H161 200-286 Q225E): as the sequence (Q9H161 200-286) above, with Q26E counted along it
HOXA2 (Homo sapiens, UniProt O43364 129-215, R185T), sequence (O43364 129-215 R185T): as the sequence (O43364 129-215) above, with R57T counted along it
HOXC9 (Homo sapiens, UniProt P31274 178-260), sequence (P31274 178-260): as the sequence (P31274 178-260 R193K) above, with K16R counted along it
HOXC9 (Homo sapiens, UniProt P31274 178-260, R222W), sequence (P31274 178-260 R222W): as the sequence (P31274 178-260 R193K) above, with K16R, R45W counted along it
HOXA2 (Homo sapiens, UniProt O43364 129-215, Y150S), sequence (O43364 129-215 Y150S): as the sequence (O43364 129-215) above, with Y22S counted along it
HOXA2 (Homo sapiens, UniProt O43364 129-215, R185K), sequence (O43364 129-215 R185K): as the sequence (O43364 129-215) above, with R57K counted along it
HOXB6 (Homo sapiens, UniProt P17509 132-218), sequence (P17509 132-218): as the sequence (P17509 132-218 K202E) above, with E71K counted along it

As to GCCACGCC, the binding signal with NKX2-4 [1] is 9.91 upbm affinity estimate (log intensity, higher = more binding, comparable within an allelic series); with NKX2-4 [2] it was 9.93 upbm affinity estimate (log intensity, higher = more binding, comparable within an allelic series); in the experiment with NKX2-4 [3] it was 9.88 upbm affinity estimate (log intensity, higher = more binding, comparable within an allelic series); in the experiment with HOXA2 [4], 7.26 upbm affinity estimate (log intensity, higher = more binding, comparable within an allelic series); in the experiment with HOXA2 [5] it was 10.2 upbm affinity estimate (log intensity, higher = more binding, comparable within an allelic series); with NKX2-4 [6] it was 9.85 upbm affinity estimate (log intensity, higher = more binding, comparable within an allelic series). Besides, the binding signal is 7.13 upbm affinity estimate (log intensity, higher = more binding, comparable within an allelic series) with VAX1 [7]; 7.33 upbm affinity estimate (log intensity, higher = more binding, comparable within an allelic series) with VAX1 [8]; 10.4 upbm affinity estimate (log intensity, higher = more binding, comparable within an allelic series) in the experiment with HOXA2 [9]; 7.17 upbm affinity estimate (log intensity, higher = more binding, comparable within an allelic series) with HOXA2 [10]; 7.18 upbm affinity estimate (log intensity, higher = more binding, comparable within an allelic series) in the experiment with VAX1 [11].
AGATGCCG: the binding signal is 9.76 upbm affinity estimate (log intensity, higher = more binding, comparable within an allelic series) with NKX2-4 [1]; 9.8 upbm affinity estimate (log intensity, higher = more binding, comparable within an allelic series) with NKX2-4 [2]; 8.1 upbm affinity estimate (log intensity, higher = more binding, comparable within an allelic series) in the experiment with ALX4 [12]; 9.82 upbm affinity estimate (log intensity, higher = more binding, comparable within an allelic series) with NKX2-4 [3]; 8.32 upbm affinity estimate (log intensity, higher = more binding, comparable within an allelic series) with ALX4 [13]; 9.91 upbm affinity estimate (log intensity, higher = more binding, comparable within an allelic series) with NKX2-4 [6].
For the sequence GGTCCTCA, the binding signal in the experiment with NKX2-4 [1] is 11.5 upbm affinity estimate (log intensity, higher = more binding, comparable within an allelic series); in the experiment with NKX2-4 [2] it was 11.9 upbm affinity estimate (log intensity, higher = more binding, comparable within an allelic series); with NKX2-4 [3], 11.5 upbm affinity estimate (log intensity, higher = more binding, comparable within an allelic series).
As to CCAGGCTC, the binding signal in the experiment with NKX2-4 [1] is 9.76 upbm affinity estimate (log intensity, higher = more binding, comparable within an allelic series); in the experiment with NKX2-4 [2], 9.75 upbm affinity estimate (log intensity, higher = more binding, comparable within an allelic series); with NKX2-4 [3], 9.7 upbm affinity estimate (log intensity, higher = more binding, comparable within an allelic series); in the experiment with HOXB6 [14], 9.08 upbm affinity estimate (log intensity, higher = more binding, comparable within an allelic series); with NKX2-4 [6], 9.86 upbm affinity estimate (log intensity, higher = more binding, comparable within an allelic series); with HOXB6 [15], 9.18 upbm affinity estimate (log intensity, higher = more binding, comparable within an allelic series).
As for CACTCGAG, the binding signal in the experiment with NKX2-4 [1] was 12.4 upbm affinity estimate (log intensity, higher = more binding, comparable within an allelic series); with NKX2-4 [2] it was 12.8 upbm affinity estimate (log intensity, higher = more binding, comparable within an allelic series); with NKX2-4 [3] it was 12.4 upbm affinity estimate (log intensity, higher = more binding, comparable within an allelic series); in the experiment with NKX2-4 [6], 13 upbm affinity estimate (log intensity, higher = more binding, comparable within an allelic series).
Consider ACAATGAG, for which the binding signal is 11.4 upbm affinity estimate (log intensity, higher = more binding, comparable within an allelic series) in the experiment with NKX2-4 [1]; 11.5 upbm affinity estimate (log intensity, higher = more binding, comparable within an allelic series) with NKX2-4 [2]; 11.3 upbm affinity estimate (log intensity, higher = more binding, comparable within an allelic series) in the experiment with NKX2-4 [3]; 11.4 upbm affinity estimate (log intensity, higher = more binding, comparable within an allelic series) with NKX2-4 [6].
ATCGGAGC: the binding signal in the experiment with NKX2-4 [1] is 9.93 upbm affinity estimate (log intensity, higher = more binding, comparable within an allelic series); in the experiment with NKX2-4 [2], 9.93 upbm affinity estimate (log intensity, higher = more binding, comparable within an allelic series); in the experiment with NKX2-4 [3], 9.9 upbm affinity estimate (log intensity, higher = more binding, comparable within an allelic series); with NKX2-4 [6], 10 upbm affinity estimate (log intensity, higher = more binding, comparable within an allelic series).
In the case of CGCGCCCG, the binding signal with NKX2-4 [1] was 9.29 upbm affinity estimate (log intensity, higher = more binding, comparable within an allelic series); with HOXC9 [16], 9.51 upbm affinity estimate (log intensity, higher = more binding, comparable within an allelic series); with NKX2-4 [2], 9.29 upbm affinity estimate (log intensity, higher = more binding, comparable within an allelic series); in the experiment with NKX2-4 [3] it was 9.39 upbm affinity estimate (log intensity, higher = more binding, comparable within an allelic series); in the experiment with HOXC9 [17], 9.64 upbm affinity estimate (log intensity, higher = more binding, comparable within an allelic series); with PITX2, 7.51 upbm affinity estimate (log intensity, higher = more binding, comparable within an allelic series). Further, the binding signal is 9.54 upbm affinity estimate (log intensity, higher = more binding, comparable within an allelic series) with HOXC9 [18]; 9.3 upbm affinity estimate (log intensity, higher = more binding, comparable within an allelic series) with NKX2-4 [6]; 9.66 upbm affinity estimate (log intensity, higher = more binding, comparable within an allelic series) in the experiment with HOXC9 [19].
With ACCCTTAC, the binding signal with NKX2-4 [1] is 11.5 upbm affinity estimate (log intensity, higher = more binding, comparable within an allelic series); with NKX2-4 [2] it was 11.7 upbm affinity estimate (log intensity, higher = more binding, comparable within an allelic series); with NKX2-4 [3] it was 11.4 upbm affinity estimate (log intensity, higher = more binding, comparable within an allelic series).
Turning to CCCGGCGC, the binding signal with NKX2-4 [1] was 9.45 upbm affinity estimate (log intensity, higher = more binding, comparable within an allelic series); with NKX2-4 [2] it was 9.31 upbm affinity estimate (log intensity, higher = more binding, comparable within an allelic series); in the experiment with PAX4 [20], 9.17 upbm affinity estimate (log intensity, higher = more binding, comparable within an allelic series); in the experiment with PAX4 [21] it was 9.1 upbm affinity estimate (log intensity, higher = more binding, comparable within an allelic series); with NKX2-4 [3], 9.49 upbm affinity estimate (log intensity, higher = more binding, comparable within an allelic series); with ALX3 [22], 7.83 upbm affinity estimate (log intensity, higher = more binding, comparable within an allelic series). Also, the binding signal with PAX4 [23] is 9.2 upbm affinity estimate (log intensity, higher = more binding, comparable within an allelic series); in the experiment with PAX4 [24], 9.03 upbm affinity estimate (log intensity, higher = more binding, comparable within an allelic series); in the experiment with ALX3 [25], 7.67 upbm affinity estimate (log intensity, higher = more binding, comparable within an allelic series); with NKX2-4 [6] it was 9.55 upbm affinity estimate (log intensity, higher = more binding, comparable within an allelic series); in the experiment with PAX4 [26], 9.02 upbm affinity estimate (log intensity, higher = more binding, comparable within an allelic series); with VAX1 [7], 7.45 upbm affinity estimate (log intensity, higher = more binding, comparable within an allelic series). Besides, the binding signal with ALX3 [27] was 7.69 upbm affinity estimate (log intensity, higher = more binding, comparable within an allelic series); with ALX3 [28], 7.67 upbm affinity estimate (log intensity, higher = more binding, comparable within an allelic series); with VAX1 [8], 7.15 upbm affinity estimate (log intensity, higher = more binding, comparable within an allelic series); with PAX4 [29], 9.13 upbm affinity estimate (log intensity, higher = more binding, comparable within an allelic series); with ALX3 [30], 7.82 upbm affinity estimate (log intensity, higher = more binding, comparable within an allelic series); in the experiment with VAX1 [11], 7.47 upbm affinity estimate (log intensity, higher = more binding, comparable within an allelic series).
